Platelet DG rel: inhibitors of platelet dense granule secretion, primary screen, cell-based, MLPCN, human platelets; human platelet-rich plasma, SFLLRN dense granule ATP release, luminescence; inhibition, %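 (compounds screened at 7.5 µM in platelet-rich plasma)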; hit rate 0.22% among 300,000;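 active = mean replicate score, as percent of positive control, at or above 50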
SENP8 block-1: human SENP8 protease inhibitors, primary screen, biochemical, fluorescence, Nedd8 protein substrate, uHTS; Sentrin-specific protease 8 (Homo sapiens), Q96LD8; recombinant SENP8; inhibition, % at 20 µM; hit rate 0.64% among 360,000; AID 602440, 2012; in the data active = inhibition mostly above about 40%, no sharp cut-off; inactive = mostly below about 27%
SENP6 block: SENP6 protease inhibitors, primary screen, biochemical, luminescence, uHTS. Sentrin-specific protease 6 (Homo sapiens), Q9GZR1. Recombinant SENP6 catalytic domain, aminoluciferin luminescence. inhibition, % at 10 µM. hit rate 1.8% among 330,000. AID 2599, 2010;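 active = inhibition above about 50% at the single tested dose, limit read from the data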
SENP7 inh: SENP7 protease inhibitors, primary screen, biochemical, luminescence, uHTS. inhibition, % at 5 µM. hit rate 1.5% among 330,000. AID 434973, 2010. recombinant SENP7, Z-RLRGG-aminoluciferin luminescence, 40 min. Sentrin-specific protease 7 (Homo sapiens), Q9BQF6;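 active = inhibition above about 50% at the single test dose, limit read from the data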
Target sequence (Q9BQF6 706-1050 limits assumed): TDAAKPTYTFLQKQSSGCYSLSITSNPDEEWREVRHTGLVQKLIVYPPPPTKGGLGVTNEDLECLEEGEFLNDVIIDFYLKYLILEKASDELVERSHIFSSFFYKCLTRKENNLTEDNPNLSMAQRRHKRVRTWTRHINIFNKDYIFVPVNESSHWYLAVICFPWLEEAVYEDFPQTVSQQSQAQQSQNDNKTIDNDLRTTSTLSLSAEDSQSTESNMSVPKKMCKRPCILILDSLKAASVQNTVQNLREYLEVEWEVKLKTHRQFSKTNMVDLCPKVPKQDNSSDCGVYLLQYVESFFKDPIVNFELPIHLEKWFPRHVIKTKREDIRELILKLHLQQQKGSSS
SENP8 block-2: SENP8 protease inhibitors, primary screen, biochemical, luminescence; Sentrin-specific protease 8 (Homo sapiens), Q96LD8; purified SENP8, Z-RLRGG-aminoluciferin cleavage; inhibition, % at 10 µM; hit rate 1.2% among 330,000; AID 2540, 2010; in the data active = inhibition above about 50%
SENP8 conf: SENP8 protease inhibitors, retest, confirmation, biochemical, luminescence, single concentration. shares compounds with SENP7 inh. Recombinant SENP8, Z-RLRGG-aminoluciferin luminescence, 60 min. inhibition, % at 12.5 µM. hit rate 40% among 6,200. AID 488912, 2010;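 active = mean inhibition across replicates above about 50%, limit read from the data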
SENP6 confirm: SENP6 protease inhibitors, confirmation, biochemical, luminescence, single concentration; shares compounds with SENP7 inh; AID 488915, 2010; inhibition, % at 12.5 µM; recombinant SENP6, Z-RLRGG-aminoluciferin luminescence; hit rate 58% among 6,200
SENP7 confirm: SENP7 protease inhibitors, retest, confirmation, biochemical, luminescence, single concentration; inhibition, % at 12.5 µM; hit rate 69% among 6,200; AID 488917, 2010; shares compounds with SENP7 inh; recombinant SENP7, Z-RLRGG-aminoluciferin luminescence, 40 min
Casp3 select: caspase-3 protease inhibitors, confirmation, selectivity assay for SENP inhibitor project, biochemical, single concentration; AID 488918, 2010; inhibition, % at 12.5 µM; shares compounds with SENP7 inh; hit rate 60% among 6,200; purified caspase-3, Z-DEVD-aminoluciferin luminescence, 60 min;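 active = mean inhibition above about 50%, limit read from the data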
Target sequence (P42574 28-227 limits assumed): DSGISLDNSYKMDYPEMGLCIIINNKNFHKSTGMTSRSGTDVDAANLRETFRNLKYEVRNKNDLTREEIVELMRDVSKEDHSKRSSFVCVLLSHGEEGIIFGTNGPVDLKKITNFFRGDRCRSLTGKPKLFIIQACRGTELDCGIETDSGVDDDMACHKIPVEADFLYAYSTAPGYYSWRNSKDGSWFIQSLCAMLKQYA
SENP luc ctr: counter-screen for SENP inhibitors: luminescence interference; shares compounds with SENP7 inh; Pre-incubated SENP8/Z-RLRGG-aminoluciferin, luciferase luminescence interference; inhibition, % at 12.5 µM; hit rate 39% among 6,200; AID 488919;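 active = mean inhibition above about 50% when retested at one dose, limit read from the data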
Of the large screens only hits and unclear results are named; the others gave an inactive call (follow-up assays come after a bar, where shown). Sampled rows, rich in hits. Any-hit rate of the full collection: about 2.4%.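 The calls were made as follows, unless noted: active = mean inhibition above about 50% in the one-dose retest (limit read from the data); inactive = the rest.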

Cc1ccc(NC(=O)c2scc3c2CCCC3)cc1	SENP6 block 91.2, SENP7 inh 85.2 | SENP8 conf inactive | SENP6 confirm inactive | SENP7 confirm inactive | Casp3 select inactive | SENP luc ctr inactive
O=C(N/N=C/c1ccc(-c2ccccc2[N+](=O)[O-])o1)c1cccnc1	none
CCC(C)NC(=O)c1cc2c(=O)n3ccccc3nc2s1 (stereo not given)	none
CS(=O)(=O)c1ccc(C(=O)OCC(=O)N(CCc2ccccc2)Cc2ccccc2)cc1	none
O=C(CSc1nc2nn(-c3ccccc3)c(=O)c-2c2n1CCCCC2)c1ccc(O)c(O)c1	none (no result: Platelet DG rel)
Cc1ccc2nc(-c3ccc(NC(=O)COCC(=O)O)cc3)sc2c1	SENP6 block 79, SENP7 inh 63, SENP8 block-2 82 | SENP8 conf 90 | SENP6 confirm 90 | SENP7 confirm 99 | Casp3 select 82 | SENP luc ctr 87
Cc1ccc(C(=O)Nc2sc3c(c2C(=O)O)CCCC3)o1	SENP6 block 89, SENP7 inh 75, SENP8 block-2 91 | SENP8 conf 95 | SENP6 confirm 94 | SENP7 confirm 101 | Casp3 select 96 | SENP luc ctr 92
C=C(C)[C@H]1CC=C(C)C(=O)C1	none (no result: Platelet DG rel)
Cn1cc(Cl)c(C(=O)N/N=C/c2ccc(OS(=O)(=O)c3ccccc3)cc2)n1	none
CCOc1cc(C2NN=C(c3ccccc3)S2)ccc1OCc1ccccc1Cl (stereo not given)	SENP6 block 66 | SENP8 conf 53 | SENP6 confirm inactive | SENP7 confirm 84 | Casp3 select 69 | SENP luc ctr 58
O=C(O)C(c1ccccc1)C(O)c1ccc2c(c1)OCO2 (stereo not given)	none (no result: Platelet DG rel, SENP6 block, SENP7 inh, SENP8 block-2)
O=C(c1ccc(=O)[nH]c1)N(c1ccccc1)C(CCc1ccccc1)c1nc2ccccc2[nH]1 (stereo not given)	none (no result: Platelet DG rel, SENP6 block, SENP7 inh, SENP8 block-2)
Cc1cccc(/C=N\N=C\c2cccc(C)c2)c1	SENP6 block 63, SENP7 inh 51 | SENP8 conf inactive | SENP6 confirm 54 | SENP7 confirm 81 | Casp3 select inactive | SENP luc ctr inactive
Cc1nc(C#N)c(N/N=C/c2cccc(Cl)c2)o1	SENP6 block 77.9, SENP8 block-2 86.1 | SENP8 conf inactive | SENP6 confirm 90.7 | SENP7 confirm 99.8 | Casp3 select 79.9 | SENP luc ctr 84.2
O=c1ccc(-c2ccc([N+](=O)[O-])cc2)nn1-c1ccccc1	none
Cc1cccc(OCC(=O)Nc2nccs2)c1C	SENP6 block 95.0, SENP7 inh 96.1, SENP8 block-2 89.6 | SENP8 conf 89.2 | SENP6 confirm 91.8 | SENP7 confirm 100.2 | Casp3 select 94.1 | SENP luc ctr 86.7
N#C/C(=N\Nc1ccc(F)cc1)C(=O)C1CC1	none
Cc1ccc(CSc2nnc(SCC(=O)N/N=C/c3c[nH]c4ccccc34)s2)cc1	none (no result: SENP6 block, SENP7 inh, SENP8 block-2)
Cc1nc(Cl)sc1C(=O)Nc1ccc(C(C)(C)C)cc1	SENP7 inh 62, SENP8 block-2 60 | SENP8 conf 71 | SENP6 confirm 64 | SENP7 confirm 84 | Casp3 select 51 | SENP luc ctr inactive
Cc1ccccc1-c1nc(-c2cccnc2)no1	SENP6 block 60, SENP7 inh 53 | SENP8 conf inactive | SENP6 confirm 60 | SENP7 confirm 84 | Casp3 select 67 | SENP luc ctr inactive
Cc1[nH]nc(Nc2ccc(C(C)C)cc2)c1[N+](=O)[O-]	SENP6 block 50.8 | SENP8 conf inactive | SENP6 confirm inactive | SENP7 confirm 77.3 | Casp3 select inactive | SENP luc ctr inactive
CC1CCC/C(=N/Nc2nc3ccccc3s2)C1 (stereo not given)	SENP7 inh 54.2, SENP8 block-2 55.5 | SENP8 conf inactive | SENP6 confirm 68.1 | SENP7 confirm 87.9 | Casp3 select inactive | SENP luc ctr 52.3
O=C(Nc1ccc(F)c(Cl)c1)c1ccccc1	SENP6 block 78, SENP7 inh 83, SENP8 block-2 77 (no result: Platelet DG rel) | SENP8 conf 84 | SENP6 confirm 82 | SENP7 confirm 95 | Casp3 select 78 | SENP luc ctr 54
COc1ccc(-c2nc3ccccc3s2)cc1	none (no result: Platelet DG rel, SENP6 block, SENP7 inh, SENP8 block-2)
Cc1ccc(S(=O)(=O)N2CCCC2)cc1C(=O)NCCOc1ccccc1	none (no result: Platelet DG rel)
O=C(Nc1cccnc1)c1cc(-c2cccc(Cl)c2)on1	none
COC(=O)c1ccc(N/N=C/c2cc([N+](=O)[O-])cc(OC)c2O)cc1	none
Clc1ccccc1N/N=C/c1ccc2c(c1)OCO2	SENP6 block 96, SENP7 inh 74, SENP8 block-2 89 | SENP8 conf 98 | SENP6 confirm 99 | SENP7 confirm 102 | Casp3 select 91 | SENP luc ctr 89
COC(=O)[C@H](CCSC)NC(=O)Cn1cnc2c(NCc3ccccc3)ncnc21	none (no result: Platelet DG rel, SENP6 block, SENP8 block-2)
O=C(Nc1ccc2c(c1)CCC2)c1cc(F)cc(F)c1	SENP6 block 71.7, SENP7 inh 77.4, SENP8 block-2 69.7 (no result: Platelet DG rel) | SENP8 conf inactive | SENP6 confirm 78.2 | SENP7 confirm 95.4 | Casp3 select 65.4 | SENP luc ctr inactive
CCS(=O)(=O)Nc1ccc(-c2nc3cccnc3s2)cc1	SENP6 block 73, SENP7 inh 53, SENP8 block-2 64 | SENP8 conf 75 | SENP6 confirm 73 | SENP7 confirm 94 | Casp3 select 86 | SENP luc ctr 78
Cc1noc(C)c1COc1ccc(C(=O)N2CCN(S(=O)(=O)c3ccc(F)cc3)CC2)cc1	none (no result: Platelet DG rel, SENP6 block, SENP7 inh, SENP8 block-2)
CN1CCN(c2nc3ccccc3nc2C(C#N)S(=O)(=O)c2ccccc2)CC1 (stereo not given)	none (no result: SENP8 block-1)
c1ccc2sc(-c3ccc4c(c3)OCO4)nc2c1	SENP6 block 97, SENP7 inh 100, SENP8 block-2 96 (no result: Platelet DG rel) | SENP8 conf 98 | SENP6 confirm 100 | SENP7 confirm 103 | Casp3 select 98 | SENP luc ctr 95
CCN(Cc1ccccc1)c1ccc(N=Nc2nn(C)c(C)c2[N+](=O)[O-])cc1	none

Screening results (PubChem)
